Results taken from PubChem BioAssay (NCI).
About 83,000 compounds went through this panel and 20% of them were active in at least one assay; those are over-represented in the sample as a whole.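 Each cell line was grown in a 96-well plate and treated with one concentration of compound for 48 hours. Values below 10 were considered active.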 Activity calls are given as the source filed them.

How the values were obtained:
Experiment in all cases: NCI-60 one-dose screen, 48 h (100 = growth as untreated, 0 = no growth, -100 = all killed)
Details in all cases: 10 µM unless noted
SK-MEL-2 melanoma = test system: SK-MEL-2 melanoma
SN12C renal = test system: SN12C renal
UO-31 renal = test system: UO-31 renal
TK-10 renal = test system: TK-10 renal
ACHN renal = test system: ACHN renal
CAKI-1 renal = test system: CAKI-1 renal
A498 renal = test system: A498 renal
MOLT-4 leukemia = test system: MOLT-4 leukemia
CCRF-CEM leukemia = test system: CCRF-CEM leukemia
EKVX NSCLC = test system: EKVX NSCLC

Measured: growth

Nc1c(C(=O)Nc2cccc(Cl)c2)sc2ncc(Br)cc12
inactive: SK-MEL-2 melanoma 89.6% | SN12C renal 82% | UO-31 renal 62.2% | TK-10 renal 57.9% | ACHN renal 11.4% | CAKI-1 renal 90.6% | A498 renal 96.5% | MOLT-4 leukemia 87.4%

O=C(CS)OCC(COC(=O)CS)(COC(=O)CS)COC(=O)CS
inactive: SK-MEL-2 melanoma 40.6% | SN12C renal 90.2% | UO-31 renal 93.5% | TK-10 renal 113% | ACHN renal 93.9% | CAKI-1 renal 96.5% | A498 renal 104%
active: MOLT-4 leukemia 3.08%

Cc1cc(C)cc(CCCCCCCCCCCCCCCCCC(=O)O)c1
inactive: SK-MEL-2 melanoma 150% | SN12C renal 106% | UO-31 renal 89% | TK-10 renal 116% | ACHN renal 98.9% | CAKI-1 renal 100% | A498 renal 106% | MOLT-4 leukemia 98.3%

Cc1cc(C)cc(Nc2cc(C)nc3nc(C(F)(F)F)nn23)c1
active: UO-31 renal 2.04%
inactive: SK-MEL-2 melanoma 22.6% | SN12C renal 31.9% | TK-10 renal 46.1% | ACHN renal 28.6% | CAKI-1 renal 12.4% | A498 renal 67% | CCRF-CEM leukemia 16.9% | MOLT-4 leukemia 18.4%

O=C(Oc1c(Cl)c(Cl)c(Cl)c(Cl)c1Cl)C1CCCN1C(=O)OCc1ccccc1 (stereo unspecified)
inactive: SK-MEL-2 melanoma 69.9% | SN12C renal 60% | UO-31 renal 56.1% | TK-10 renal 67.3% | ACHN renal 17% | CAKI-1 renal 90.4% | A498 renal 12.3% | CCRF-CEM leukemia 10.8% | MOLT-4 leukemia 15.5%

CC(COC(=O)c1ccccc1)N1CC2CCC(C1)O2 (stereo unspecified)
inactive: SK-MEL-2 melanoma 107% | SN12C renal 99.8% | UO-31 renal 86% | TK-10 renal 111% | ACHN renal 104% | CAKI-1 renal 96.5% | A498 renal 89.5% | CCRF-CEM leukemia 92.7% | MOLT-4 leukemia 100%

Cc1ccc(Nc2nc(NCCO)c3ccccc3n2)cc1C
inactive: SK-MEL-2 melanoma 39.5% | SN12C renal 21.5% | UO-31 renal 24.6% | ACHN renal 33.1% | MOLT-4 leukemia 24.1%
active: CAKI-1 renal 2.38% | A498 renal -11.9% | CCRF-CEM leukemia 8.3%

CC1=C(C(=O)Nc2ccc(F)cc2)C(c2ccccc2)C2=C(CC(C)(C)CC2=O)N1 (stereo unspecified)
inactive: SK-MEL-2 melanoma 89.4% | SN12C renal 70.1% | UO-31 renal 60.1% | TK-10 renal 104% | CAKI-1 renal 64.3% | A498 renal 47.1% | CCRF-CEM leukemia 62.3% | MOLT-4 leukemia 62.9%

O=c1[nH]c2ccccc2n2cc3cccnc3c12
inactive: EKVX NSCLC 86.4% | SN12C renal 51.2% | UO-31 renal 67.8% | TK-10 renal 83.7% | ACHN renal 49.1% | CAKI-1 renal 68.1% | A498 renal 51.2% | CCRF-CEM leukemia 74.5% | MOLT-4 leukemia 48.4%

COc1ccc(C(=O)C(C#N)c2cc(OC)c(OC)c(OC)c2)cc1 (stereo unspecified)
inactive: SK-MEL-2 melanoma 99.7% | SN12C renal 109% | UO-31 renal 96.5% | TK-10 renal 94% | CAKI-1 renal 129% | CCRF-CEM leukemia 102% | MOLT-4 leukemia 88%

Cn1nc(C(F)(F)F)cc1-c1cc(Cl)c(OCc2ccc(Cl)cc2)c(-c2ccc(Cl)c(C(F)(F)F)c2)c1O
active: EKVX NSCLC 4.62% | SN12C renal 5.76% | UO-31 renal 0.656% | TK-10 renal 2.92% | ACHN renal -11.4% | CAKI-1 renal -19.2% | A498 renal -41.9% | CCRF-CEM leukemia 9.85%

CCCCCCCCCC1=NC(C)(C)CN1C(C)(C)CO
inactive: EKVX NSCLC 90.8% | SN12C renal 83.6% | UO-31 renal 56.8% | TK-10 renal 97.7% | ACHN renal 93.6% | CAKI-1 renal 75% | A498 renal 93% | CCRF-CEM leukemia 82.4%

CC1=NN(c2cccc(S(N)(=O)=O)c2)C(=O)C1
inactive: EKVX NSCLC 91.2% | SN12C renal 90.9% | UO-31 renal 77.1% | TK-10 renal 97.8% | ACHN renal 99.6% | CAKI-1 renal 51% | A498 renal 88.6% | CCRF-CEM leukemia 79.6% | MOLT-4 leukemia 99.7%

N#Cc1nc(-c2cccc(Br)c2)cc(-c2ccc(Nc3nc(N4CCCCC4)nc(N4CCCCC4)n3)cc2)c1N
active: EKVX NSCLC 5.85% | UO-31 renal -78.8% | TK-10 renal -87.8% | ACHN renal -96.3% | CAKI-1 renal -75.5% | A498 renal -20% | MOLT-4 leukemia 8.61%
inactive: SN12C renal 16.7% | CCRF-CEM leukemia 11.4%

CCOC(=O)c1sc2nc(-c3cc4ccccc4o3)cc(-c3ccc(Cl)cc3)c2c1N
inactive: SK-MEL-2 melanoma 83.8% | SN12C renal 82.4% | UO-31 renal 87.2% | TK-10 renal 145% | ACHN renal 80.9% | A498 renal 98.2% | CCRF-CEM leukemia 84% | MOLT-4 leukemia 99.3%

O=c1cc(-c2ccc3c(c2)OCCO3)oc2cc(Cl)ccc12
inactive: EKVX NSCLC 28.1% | SN12C renal 26% | CCRF-CEM leukemia 97%
active: UO-31 renal -72.2% | TK-10 renal -78.2% | ACHN renal -70.1% | CAKI-1 renal 4.01% | A498 renal 8.97%

CC(=O)O[C@H]1[C@H](CC#CC#CC[C@@H]2C[C@]3(C)[C@H]4CC=C5[C@H]6[C@@H](C)[C@H](C)CC[C@]6(C(=O)NCCCCCCCCN)CC[C@@]5(C)[C@]4(C)CC[C@H]3C(C)(C)[C@H]2OC(C)=O)C[C@]2(C)[C@H]3CC=C4[C@H]5[C@@H](C)[C@H](C)CC[C@]5(C(=O)NCCCCCCCCN)CC[C@@]4(C)[C@]3(C)CC[C@H]2C1(C)C
inactive: EKVX NSCLC 110% | SN12C renal 97.8% | UO-31 renal 73.7% | TK-10 renal 145% | ACHN renal 119% | CAKI-1 renal 101% | A498 renal 118% | CCRF-CEM leukemia 105%

Cc1cc2nc3c(=O)[nH]c(=O)nc-3n(CC=O)c2cc1C
inactive: EKVX NSCLC 95.6% | SN12C renal 97.7% | UO-31 renal 106% | TK-10 renal 111% | ACHN renal 105% | CAKI-1 renal 64.8% | A498 renal 116% | CCRF-CEM leukemia 160% | MOLT-4 leukemia 109%

CC1(C)CC[C@]2(C(=O)N3CCNCC3)CC[C@]3(C)C(=CC[C@@H]4[C@@]5(C)CCC(=O)C(C)(C)[C@@H]5CC[C@]43C)[C@@H]2C1
inactive: EKVX NSCLC 96.7% | SN12C renal 101% | UO-31 renal 94.8% | TK-10 renal 101% | ACHN renal 112% | CAKI-1 renal 94.2% | A498 renal 126% | CCRF-CEM leukemia 106% | MOLT-4 leukemia 103%

CCN(CC)CCCC(C)Nc1cnc(C(=O)Nc2cc(C)cc3cccnc23)cn1 (stereo unspecified)
inactive: EKVX NSCLC 77.8% | SN12C renal 77.9% | UO-31 renal 63.3% | TK-10 renal 86.9% | ACHN renal 77.9% | CAKI-1 renal 93.4% | A498 renal 70.3% | CCRF-CEM leukemia 54.2% | MOLT-4 leukemia 46.5%

Nc1nc(N)c2cc(CNc3ccc(Cl)c(Cl)c3)ccc2n1
inactive: EKVX NSCLC 31.4% | SN12C renal 27.4% | TK-10 renal 31.5% | ACHN renal 22.5% | CAKI-1 renal 14.8% | A498 renal 43.1%
active: UO-31 renal 0.0737% | CCRF-CEM leukemia 2.81% | MOLT-4 leukemia -44.2%

O=NN(CC(=O)NNc1ccccc1)CC(=O)NNc1ccccc1
inactive: SK-MEL-2 melanoma 77.7% | SN12C renal 87% | UO-31 renal 22% | TK-10 renal 84.3% | CAKI-1 renal 36% | A498 renal 107% | CCRF-CEM leukemia 30.7% | MOLT-4 leukemia 42.2%

COc1cc2c(cc1OC)C(=O)OC2
inactive: EKVX NSCLC 108% | SN12C renal 99.8% | UO-31 renal 101% | TK-10 renal 123% | ACHN renal 103% | CAKI-1 renal 55.6% | A498 renal 109% | CCRF-CEM leukemia 124% | MOLT-4 leukemia 104%

Cc1nc2n[nH]c(N)c2nc1C
inactive: EKVX NSCLC 106% | SN12C renal 103% | UO-31 renal 87% | TK-10 renal 104% | ACHN renal 104% | CAKI-1 renal 106% | A498 renal 120% | CCRF-CEM leukemia 101%

COc1cc2nccc(Oc3ccc(NC(=O)C4(C(=O)Nc5c(F)cc(F)cc5F)CC4)cc3)c2cc1Oc1ccc(N)cn1
active: A498 renal -6.52%
inactive: EKVX NSCLC 45.2% | SN12C renal 30.6% | UO-31 renal 45.3% | TK-10 renal 84.5% | ACHN renal 50.9% | CAKI-1 renal 65.6% | CCRF-CEM leukemia 70.9% | MOLT-4 leukemia 38.5%

O=C(Cn1nncc1CN1C(=O)CSC1=O)Nc1ccc(F)cc1
inactive: EKVX NSCLC 92.6% | SN12C renal 98.3% | UO-31 renal 87.6% | TK-10 renal 97.9% | ACHN renal 97.9% | CAKI-1 renal 96.4% | A498 renal 76.4% | CCRF-CEM leukemia 97.4% | MOLT-4 leukemia 105%

Nc1ccc(N(O)/C=C2\C=CC=CC2=O)cc1N
inactive: EKVX NSCLC 96.4% | SN12C renal 101% | UO-31 renal 62.5% | TK-10 renal 133% | ACHN renal 76.3% | CAKI-1 renal 100% | A498 renal 88.9% | CCRF-CEM leukemia 57.6% | MOLT-4 leukemia 73%

NC(=O)Nc1ccc2ncnc(Nc3cccc(O)c3)c2c1
inactive: EKVX NSCLC 82.6% | SN12C renal 94.9% | UO-31 renal 80.1% | TK-10 renal 103% | ACHN renal 103% | CAKI-1 renal 84.8% | A498 renal 77.4% | CCRF-CEM leukemia 108% | MOLT-4 leukemia 98.8%

O=C(/C=C/c1ccccc1)C(Br)C(Br)c1ccccc1 (stereo unspecified)
active: UO-31 renal -88.1% | TK-10 renal -31.1% | CAKI-1 renal -44.4% | CCRF-CEM leukemia -41.4% | MOLT-4 leukemia -25%
inactive: SK-MEL-2 melanoma 40.9% | SN12C renal 41.4% | A498 renal 85.1%
